{"source": "a collection of fitness landscapes (doi:10.1016/j.celrep.2020.107928)", "parents": {"B1": {"name": "Caulobacter ParB omega fusion; a variant is named by its letters at X, in order, B8GW30 (parent)", "chain": "MESVVVGEPGMSEGRRGLGRGLSALLGEVDAAPAQAPGEQLGGSREAPIEILQRNPDQPRRTFREEDLEDLSNSIREKGVLQPILVRPSPDTAGEYQIVAGERAWRAAQRAGLKTVPIMVRELDDLAVLEIGIIENVQRADLNVLEEALSYKVLMEKFERTQENIAQTIGKSXSHVANXMRLLXLPDEVQSYLVSGELTAXHARAIAAAADPVALAKQIIEGGLSVRETEALARKAPNLSAGKSKGGRPPRVKDTDTQALESDLSSVLGLDVSIDHRGSTGTLTITYATLEQLDDLCNRLTRGI"}}, "note": "Whole data set: some 81,000 sequences, median “one-hybrid fitness for binding parS DNA” near -0.17, cut for the highest 2% near 0.51. The sample holds the highest values, similar sequences and a random draw of the others, so the mix is not that of the screen."}
{"variants_of": "B1", "test": "one-hybrid fitness for binding parS DNA (scaled: cognate 1, non-cognate 0); higher = stronger binding", "conditions": "with parS DNA site", "summary_of_the_method": "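Fitness here means the log change in variant-to-wild-type read ratio between plasmids sequenced before and after selection. That scale was set so cognate equals 1 and non-cognate equals 0. The selection was a bacterial one-hybrid screen of Caulobacter ParB libraries, four specificity codons randomised, in E. coli USO carrying a HIS3 reporter with the site 19 bp from the promoter, grown 48 hours at 37°C on M9-minus-histidine with 0.1 mM IPTG and 5 mM 3-AT.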"}
{"variant": "TKSI", "one-hybrid fitness for binding parS DNA": "≤ 0.2"}
{"variant": "DEMS", "one-hybrid fitness for binding parS DNA": "≤ 0.2"}
{"variant": "YRHE", "one-hybrid fitness for binding parS DNA": "≤ 0.2"}
{"variant": "PEDT", "one-hybrid fitness for binding parS DNA": "≤ 0.2"}
{"variant": "VYPT", "one-hybrid fitness for binding parS DNA": "≤ 0.2"}
{"variant": "RCGN", "one-hybrid fitness for binding parS DNA": 0.445}
{"variant": "RRGH", "one-hybrid fitness for binding parS DNA": "≤ 0.2"}
{"variant": "RRGP", "one-hybrid fitness for binding parS DNA": "≤ 0.2"}
{"variant": "RRGN", "one-hybrid fitness for binding parS DNA": 0.777}
{"variant": "RRGD", "one-hybrid fitness for binding parS DNA": "≤ 0.2"}
{"variant": "RRGS", "one-hybrid fitness for binding parS DNA": 0.639}
{"variant": "WDVG", "one-hybrid fitness for binding parS DNA": "≤ 0.2"}
{"variant": "IHRW", "one-hybrid fitness for binding parS DNA": "≤ 0.2"}
{"variant": "RLDG", "one-hybrid fitness for binding parS DNA": 0.931}
{"variant": "RLDP", "one-hybrid fitness for binding parS DNA": "≤ 0.2"}
{"variant": "RLYP", "one-hybrid fitness for binding parS DNA": "≤ 0.2"}
{"variant": "RLNG", "one-hybrid fitness for binding parS DNA": 1.01}
{"variant": "RLRG", "one-hybrid fitness for binding parS DNA": 0.966}
{"variant": "RLNQ", "one-hybrid fitness for binding parS DNA": "≤ 0.2"}
{"variant": "RLRD", "one-hybrid fitness for binding parS DNA": "≤ 0.2"}
{"variant": "RLDD", "one-hybrid fitness for binding parS DNA": "≤ 0.2"}
{"variant": "RLYG", "one-hybrid fitness for binding parS DNA": 1.03}
{"variant": "RLNY", "one-hybrid fitness for binding parS DNA": 0.495}
{"variant": "RLRK", "one-hybrid fitness for binding parS DNA": "≤ 0.2"}
{"variant": "RLYH", "one-hybrid fitness for binding parS DNA": 0.271}
{"variant": "CISS", "one-hybrid fitness for binding parS DNA": "≤ 0.2"}
{"variant": "EWYV", "one-hybrid fitness for binding parS DNA": "≤ 0.2"}
{"variant": "QRYM", "one-hybrid fitness for binding parS DNA": "≤ 0.2"}
{"variant": "QVRQ", "one-hybrid fitness for binding parS DNA": "≤ 0.2"}
{"variant": "THSV", "one-hybrid fitness for binding parS DNA": "≤ 0.2"}
{"variant": "AQCS", "one-hybrid fitness for binding parS DNA": "≤ 0.2"}
{"variant": "NWKY", "one-hybrid fitness for binding parS DNA": "≤ 0.2"}
{"variant": "KFYT", "one-hybrid fitness for binding parS DNA": "≤ 0.2"}
{"variant": "RQMH", "one-hybrid fitness for binding parS DNA": 0.292}
{"variant": "RQMN", "one-hybrid fitness for binding parS DNA": 0.423}
{"variant": "RQML", "one-hybrid fitness for binding parS DNA": "≤ 0.2"}
{"variant": "RQMG", "one-hybrid fitness for binding parS DNA": 0.973}
{"variant": "RQMQ", "one-hybrid fitness for binding parS DNA": "≤ 0.2"}
{"variant": "RQMC", "one-hybrid fitness for binding parS DNA": 0.945}
{"variant": "RQMP", "one-hybrid fitness for binding parS DNA": "≤ 0.2"}
{"variant": "RQMY", "one-hybrid fitness for binding parS DNA": 0.474}
{"variant": "RQMS", "one-hybrid fitness for binding parS DNA": 0.998}
{"variant": "RQMM", "one-hybrid fitness for binding parS DNA": 0.33}
{"variant": "RQMD", "one-hybrid fitness for binding parS DNA": "≤ 0.2"}
{"variant": "RQMT", "one-hybrid fitness for binding parS DNA": 0.881}
{"variant": "DRVV", "one-hybrid fitness for binding parS DNA": "≤ 0.2"}
{"variant": "NSRG", "one-hybrid fitness for binding parS DNA": "≤ 0.2"}
{"variant": "SMFV", "one-hybrid fitness for binding parS DNA": "≤ 0.2"}
{"variant": "FLVT", "one-hybrid fitness for binding parS DNA": "≤ 0.2"}
{"variant": "RNHS", "one-hybrid fitness for binding parS DNA": 0.911}
{"variant": "RNLD", "one-hybrid fitness for binding parS DNA": "≤ 0.2"}
{"variant": "RNWN", "one-hybrid fitness for binding parS DNA": "≤ 0.2"}
{"variant": "RNIG", "one-hybrid fitness for binding parS DNA": 0.597}
{"variant": "RNPG", "one-hybrid fitness for binding parS DNA": 0.433}
{"variant": "RNHP", "one-hybrid fitness for binding parS DNA": "≤ 0.2"}
{"variant": "RNLN", "one-hybrid fitness for binding parS DNA": 0.251}
{"variant": "RNIH", "one-hybrid fitness for binding parS DNA": "≤ 0.2"}
{"variant": "RNWP", "one-hybrid fitness for binding parS DNA": "≤ 0.2"}
{"variant": "RNLS", "one-hybrid fitness for binding parS DNA": 0.895}
{"variant": "RNWS", "one-hybrid fitness for binding parS DNA": 0.705}
{"variant": "RNHH", "one-hybrid fitness for binding parS DNA": "≤ 0.2"}
{"variant": "MDVV", "one-hybrid fitness for binding parS DNA": "≤ 0.2"}
{"variant": "QCYT", "one-hybrid fitness for binding parS DNA": "≤ 0.2"}
{"variant": "GRNR", "one-hybrid fitness for binding parS DNA": "≤ 0.2"}
{"variant": "EQIG", "one-hybrid fitness for binding parS DNA": "≤ 0.2"}
{"variant": "FSEV", "one-hybrid fitness for binding parS DNA": "≤ 0.2"}
{"variant": "HKDS", "one-hybrid fitness for binding parS DNA": "≤ 0.2"}
{"variant": "YPGT", "one-hybrid fitness for binding parS DNA": "≤ 0.2"}
{"variant": "ADYG", "one-hybrid fitness for binding parS DNA": "≤ 0.2"}
{"variant": "CAGL", "one-hybrid fitness for binding parS DNA": "≤ 0.2"}
{"variant": "RNQP", "one-hybrid fitness for binding parS DNA": "≤ 0.2"}
{"variant": "RNGD", "one-hybrid fitness for binding parS DNA": "≤ 0.2"}
{"variant": "RNYS", "one-hybrid fitness for binding parS DNA": 0.85}
{"variant": "RNSP", "one-hybrid fitness for binding parS DNA": "≤ 0.2"}
{"variant": "RNSN", "one-hybrid fitness for binding parS DNA": 0.385}
{"variant": "RNGP", "one-hybrid fitness for binding parS DNA": "≤ 0.2"}
{"variant": "RNQH", "one-hybrid fitness for binding parS DNA": "≤ 0.2"}
{"variant": "RNPS", "one-hybrid fitness for binding parS DNA": 0.478}
{"variant": "RNQS", "one-hybrid fitness for binding parS DNA": 0.921}
{"variant": "RNGS", "one-hybrid fitness for binding parS DNA": 0.873}
{"variant": "RNSS", "one-hybrid fitness for binding parS DNA": 0.967}
{"variant": "RNYH", "one-hybrid fitness for binding parS DNA": "≤ 0.2"}
{"variant": "GNAI", "one-hybrid fitness for binding parS DNA": "≤ 0.2"}
{"variant": "MPRT", "one-hybrid fitness for binding parS DNA": "≤ 0.2"}
{"variant": "LHGD", "one-hybrid fitness for binding parS DNA": "≤ 0.2"}
{"variant": "GSGG", "one-hybrid fitness for binding parS DNA": "≤ 0.2"}
{"variant": "TQRY", "one-hybrid fitness for binding parS DNA": "≤ 0.2"}
{"variant": "LATY", "one-hybrid fitness for binding parS DNA": "≤ 0.2"}
{"variant": "GQKN", "one-hybrid fitness for binding parS DNA": "≤ 0.2"}
{"variant": "HRKI", "one-hybrid fitness for binding parS DNA": "≤ 0.2"}
{"variant": "RNRP", "one-hybrid fitness for binding parS DNA": "≤ 0.2"}
{"variant": "RNCN", "one-hybrid fitness for binding parS DNA": 0.304}
{"variant": "RNRN", "one-hybrid fitness for binding parS DNA": 0.371}
{"variant": "RNIN", "one-hybrid fitness for binding parS DNA": "≤ 0.2"}
{"variant": "RNCS", "one-hybrid fitness for binding parS DNA": 0.83}
{"variant": "RNID", "one-hybrid fitness for binding parS DNA": "≤ 0.2"}
{"variant": "RNIS", "one-hybrid fitness for binding parS DNA": 0.65}
